A selection: hits, their analogues and other compounds. The true share with any hit is near 2.6%.
LGR2 inh = inhibitors of bursicon-induced Drosophila LGR2 receptor cAMP signaling. inhibition, % at 9.99 µM. hit rate 0.35% among 380,000. HEK293 LGR2, CRE-luciferase, bursicon-stimulated, 4 h;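 active means drop in luminescence signal, shown as inhibition above about 50% in the replicate tests, limit read from the data, passing the limit was not always enough; inconclusive means probably only some replicates passing the limit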;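 further: agonist challenge used bursicon conditioned medium at about half maximal strength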
TWEAK Fn14 block = blocks TWEAK-Fn14 interaction in a reporter cell assay; TWEAK-stimulated Fn14 reporter cells, luciferase luminescence, 8 h; inhibition, % at 10 µM; hit rate 2% among 360,000; AID 1159606; in the data active means inhibition above about 50%
EWS-Fli block = EWS/Fli transcriptional activity inhibition | A673 NR0B1-luciferase reporter, viability-normalised | inhibition, % at 12.6 µM | hit rate 0.67% among 350,000;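 active means mean inhibition of at least 50% after viability correction, with every replicate also passing that limit; inconclusive means mean reaches 50% but only one of two replicates passes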;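 further: firefly luciferase signal divided by Alamar Blue viability fluorescence both relative to DMSO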
LMP1 NFkB inh = inhibitors of Epstein-Barr LMP1-induced NF-kappaB reporter; LMP1-induced NF-kappaB luciferase reporter cells, luminescence; inhibition, % at 12.5 µM; hit rate 0.69% among 350,000; in the data active means inhibition above about 41%; inconclusive means no clear call, values can overlap the other calls;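 further: 0% = neutral control wells and 100% = reference inhibitor control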
TROY NFkB inh = blocks TROY-dependent signaling in reporter cells. Q293 LMP1-TROYcd NF-kB luciferase reporter, 4 h. inhibition, % at 10 µM. hit rate 0.98% among 360,000. AID 1347056;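 active means compounds whose plate-normalised and pattern-corrected inhibition of the luciferase reporter signal at the single screening dose is 50% or more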
* hit, by the source's call.

Screening O=C(O)[C@H]1[C@H](CO)[C@H]2Cn3c(ccc(-c4ccncc4)c3=O)[C@@H]1N2C(=O)C1CCCCC1 returned LGR2 inh 11 and EWS-Fli block 1.
For O=C(Cc1ccccc1)N1CCCCN2[C@H](CO)[C@@H](c3ccc(C#Cc4ccccc4)cc3)[C@@H]2C1 the results were LGR2 inh 28.
`Nc1ccc(C2(c3ccc(N)cc3)c3ccccc3-c3ccccc32)cc1` gave LGR2 inh 12, TWEAK Fn14 block 83*, EWS-Fli block 4, LMP1 NFkB inh 3 and TROY NFkB inh 28.
Screening COC(=O)[C@@H]1[C@@H](CO)[C@@H]2Cn3c(ccc(-c4cccc(OC)c4)c3=O)[C@H]1N2CC1CC1 returned LGR2 inh -5 and EWS-Fli block 7.
Screening Cc1cccc(CN2CCN(C(=O)Cc3ccccc3)CC2)c1 returned LGR2 inh -1, TWEAK Fn14 block -10, EWS-Fli block -7, LMP1 NFkB inh -1 and TROY NFkB inh -6.
For CCN(CC)C(=O)Cn1cc(/C=C2\C(=O)NC(=O)N(c3ccccc3F)C2=O)c2ccccc21 the results were LGR2 inh 13, TWEAK Fn14 block 66*, EWS-Fli block 6, LMP1 NFkB inh -1 and TROY NFkB inh 42.
C[C@]12CC[C@H]3C(CCC4(O)CC(O)CC[C@]34C=O)C1=CC[C@H]2c1ccc(=O)oc1 (stereo partly specified) was read as LGR2 inh 1, TWEAK Fn14 block 49, EWS-Fli block 22, LMP1 NFkB inh 2 and TROY NFkB inh 8.
Screening CC(=O)O[C@H]1[C@H]2O[C@]23[C@@H]2CC[C@]4(O)C[C@@H](O)CC[C@]4(C)C2CC[C@]3(C)[C@H]1c1ccc(=O)oc1 (stereo partly specified) returned TWEAK Fn14 block 83*, LMP1 NFkB inh 49* and TROY NFkB inh 56*.
O=C1NC(=O)C(=Cc2ccc(-c3ccc(S(=O)(=O)N4CCOCC4)cc3)o2)C(=O)N1 was read as TWEAK Fn14 block 5, EWS-Fli block -5, LMP1 NFkB inh -15 and TROY NFkB inh -14.
COCC#Cc1ccc([C@@H]2[C@@H](CO)N3CCCCN(C(=O)Cc4ccccn4)C[C@@H]23)cc1 was read as LGR2 inh 5 and EWS-Fli block -12.
Screening CC(C)CCn1c(N)c(C(=O)NCc2cccs2)c2nc3ccccc3nc21 returned LGR2 inh 27, TWEAK Fn14 block 63*, EWS-Fli block 13, LMP1 NFkB inh -26 and TROY NFkB inh 68*.
Screening CC(C)c1oc(=O)cc2c1[C@@H](O)[C@H]1OC(=O)[C@@]3(C)C[C@@H](O)[C@@H](O)[C@@]2(C)C13 (stereo partly specified) returned LGR2 inh 78*, TWEAK Fn14 block 88*, EWS-Fli block 49, LMP1 NFkB inh 17 and TROY NFkB inh 38.
Screening O=c1[nH]c2ccccc2n1C1CCN(C(c2cccc3ccccc23)c2nnnn2-c2ccc3c(c2)OCCO3)CC1 (stereo unspecified) returned LGR2 inh 8, TWEAK Fn14 block 46, EWS-Fli block 10 and TROY NFkB inh 24.
COc1ccc(-n2nnnc2C(c2cc3ccccc3o2)N2CCC(n3c(=O)[nH]c4ccccc43)CC2)cc1 (stereo unspecified) was read as LGR2 inh 76*, TWEAK Fn14 block 103*, EWS-Fli block 36 and TROY NFkB inh 68*.
Screening CC(=O)OC1CC2OC3C=C(C)CCC3(C)C1(C)C21CO1 (stereo unspecified) returned LGR2 inh 104*, TWEAK Fn14 block 98*, EWS-Fli block 43 and TROY NFkB inh 84*.
Screening COc1cc(/C=C/c2nc3ccccc3c(=O)n2-c2ccc(O)cc2)ccc1O returned LGR2 inh 16, TWEAK Fn14 block 54*, EWS-Fli block 23, LMP1 NFkB inh -7 and TROY NFkB inh 27.
CC(C)OCCCNC(=O)c1c(N)n(Cc2cccs2)c2nc3ccccc3nc12 was read as TWEAK Fn14 block 30, LMP1 NFkB inh -26 and TROY NFkB inh 34.
`COC(=O)[C@@H]1[C@@H](CO)[C@@H]2Cn3c(ccc(-c4cncnc4)c3=O)[C@H]1N2S(=O)(=O)c1ccccc1C` gave LGR2 inh 15 and EWS-Fli block 3.
`CCn1nc(-c2ccccc2)nc2c(=O)n(C)c(=O)nc1-2` gave TWEAK Fn14 block 18, LMP1 NFkB inh -4 and TROY NFkB inh -1.
Screening O=C1NC(=O)N(CCc2ccc(F)cc2)C(=O)/C1=C\C=C\c1ccccc1 returned LGR2 inh 1, TWEAK Fn14 block 98*, EWS-Fli block 37, LMP1 NFkB inh -26 and TROY NFkB inh 32.
Screening C=CCN1C(=O)NC(=O)/C(=C/C=C/c2ccccc2)C1=O returned TWEAK Fn14 block 2, EWS-Fli block 31, LMP1 NFkB inh -20 and TROY NFkB inh -10.
Screening CN1CCN(c2cccc3c2C(=O)c2ccccc2C3=O)CC1 returned LGR2 inh -45, TWEAK Fn14 block 55*, EWS-Fli block -8, LMP1 NFkB inh 6 and TROY NFkB inh 64*.
`CN1C[C@H](CO)C[C@@H]2c3cccc4[nH]cc(c34)C[C@H]21` gave LGR2 inh 8, TWEAK Fn14 block -1, EWS-Fli block -4, LMP1 NFkB inh 3 and TROY NFkB inh -14.

Screening data from PubChem.
